This is an account of results in PubChem BioAssay (NCI).

Some test systems named below: K-562 leukemia; MDA-MB-231 breast; RXF 393 renal; SF-268 CNS; SF-295 CNS; SF-539 CNS; UACC-257 melanoma; HCT-15 colon; M14 melanoma; MALME-3M melanoma.
What all share (test): NCI-60 one-dose screen, 48 h (100 = growth as untreated, 0 = no growth, -100 = all killed)
Common to all, as to details: 10 µM

Molecules are shown by their SMILES. This is part of a sample that, as a whole, favours compounds with a hit. Of some 83,000 tested, about 20% had one in any assay.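 The endpoint reported here, percent growth, reads 100 for growth as untreated, 0 for no net growth and -100 for all cells dead.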 Unmarked numbers belong to inactive results. Activity calls are given as the source filed them. Rule for the calls: active = growth percent below 10; inactive = the rest.

With `Nc1ccc2cc(S(=O)(=O)O)cc(O)c2c1N=Nc1ccc(F)cc1`, the growth is 119% in the assay with K-562 leukemia; 112% with MDA-MB-231 breast; 119% in the assay with RXF 393 renal; 114% in the assay on SF-268 CNS; 110% in the assay on SF-295 CNS; 95.9% in the assay on SF-539 CNS. Further, the growth with UACC-257 melanoma is 106%; in the assay with HCT-15 colon, 105%.

In the case of `COc1cc2c(cc1OC)N(CCO)C1=C(C(=O)OC1)C2c1ccc(Cl)c(Cl)c1` (stereo not drawn), the growth with K-562 leukemia is 88.7%; in the assay with MDA-MB-231 breast, 96.8%; with RXF 393 renal, 97.8%; in the assay with SF-268 CNS, 100%; in the assay with SF-295 CNS, 103%; with SF-539 CNS, 99.3%. In addition, the growth was 103% with UACC-257 melanoma, 112% in the assay on M14 melanoma and 98.2% in the assay on HCT-15 colon.

On to `O=C(O)CN1C(=O)c2cccc3cccc(c23)C1=O`, for which the growth in the assay with MALME-3M melanoma was 102%; in the assay with MDA-MB-231 breast, 85.1%; in the assay on SF-268 CNS it was 122%; in the assay with SF-295 CNS, 99.7%; with SF-539 CNS, 98.7%; with UACC-257 melanoma, 98.2%. Further, the growth is 99.6% in the assay with M14 melanoma and 108% with HCT-15 colon.

Turning to `CCCCCC(=O)c1ccc(OCCCN2CCN(C(=O)OCC)CC2)cc1`, the growth in the assay with K-562 leukemia is 66.4%; in the assay with MDA-MB-231 breast, 99.5%; with RXF 393 renal, 102%; in the assay on SF-268 CNS it was 108%; in the assay with SF-295 CNS, 81.8%; in the assay on SF-539 CNS, 104%. Besides, the growth in the assay on UACC-257 melanoma is 95.6%; in the assay with HCT-15 colon, 85.1%.

Consider `O=C(NN1C(=O)CSC1c1ccc(Cl)cc1)c1cccnc1` (stereo not drawn), for which the growth was 88.8% with MALME-3M melanoma; 156% with MDA-MB-231 breast; 97% with SF-268 CNS; 78.3% in the assay on SF-295 CNS; 105% in the assay with SF-539 CNS; 112% in the assay with UACC-257 melanoma. The figures for the growth with M14 melanoma and with HCT-15 colon were 84.1% and 119%, respectively.

For the compound `COc1ccc2c(c1)-c1c(c3cc(OC)ccc3n(CCN(C)C)c1=O)C2=O`, the growth in the assay with K-562 leukemia was 18.6%; in the assay with MDA-MB-231 breast, 36.7%; with RXF 393 renal, 25.2%; in the assay with SF-268 CNS, 22.1%; with SF-295 CNS, 7.07% (active); with SF-539 CNS, 37.7%. Moreover, the growth with UACC-257 melanoma was 18.4%; in the assay on M14 melanoma it was 24%; with HCT-15 colon, 21.9%.

With `O=C(CNC(=O)OCc1ccccc1)NCC(=O)Oc1ccc([N+](=O)[O-])cc1`, the growth was 117% in the assay with K-562 leukemia; 106% with MDA-MB-231 breast; 117% with RXF 393 renal; 108% in the assay with SF-268 CNS; 103% in the assay on SF-295 CNS; 104% in the assay with SF-539 CNS. In addition, the figures for the growth in the assay on M14 melanoma and with HCT-15 colon were 89.5% and 105%, respectively.

Regarding `CC(=O)c1cc(Cl)ccc1O`, the growth in the assay with K-562 leukemia was 103%; in the assay on MDA-MB-231 breast, 100%; with RXF 393 renal it was 106%; in the assay on SF-268 CNS, 104%; in the assay on SF-295 CNS, 94.1%; with SF-539 CNS it was 89.1%. For the same compound, the values for the growth in the assay on UACC-257 melanoma and with HCT-15 colon were 110% and 98.9%, respectively.

For `O=C(CCCCC[P+](c1ccccc1)(c1ccccc1)c1ccccc1)NC(COC(=O)C(Cl)Cl)(COC(=O)C(Cl)Cl)COC(=O)C(Cl)Cl`, the growth with K-562 leukemia was 98.2%; in the assay on MDA-MB-231 breast, 111%; in the assay with RXF 393 renal, 101%; with SF-268 CNS, 103%; in the assay with SF-295 CNS it was 99%; in the assay with SF-539 CNS, 107%. For the same compound, the values for the growth with UACC-257 melanoma, in the assay with M14 melanoma and with HCT-15 colon were 97.5%, 102% and 99%, respectively.

In the case of `COc1ccc2c(c1)C(=O)c1c-2c(=O)n(CCCN(C)C)c2cc(OC)c(OC)cc12`, the growth is 64.5% in the assay with K-562 leukemia; 103% in the assay with MDA-MB-231 breast; 89.4% with RXF 393 renal; 46.9% with SF-268 CNS; 20.7% with SF-295 CNS; 55% in the assay on SF-539 CNS. For the same compound, the growth in the assay on UACC-257 melanoma is 100%; in the assay with M14 melanoma, 48.4%; in the assay on HCT-15 colon it was 82.2%.

Regarding `c1ccc2c(c1)oc1c3cccnc3ccc21`, the growth in the assay on K-562 leukemia is 95.8%; in the assay on MDA-MB-231 breast it was 87.7%; in the assay on RXF 393 renal, 94.4%; in the assay on SF-268 CNS it was 98.3%; with SF-295 CNS, 105%; with SF-539 CNS it was 88.1%. For the same compound, the growth with UACC-257 melanoma is 101%; with HCT-15 colon it was 95.1%.

For `COC(=O)c1c(-c2ccccc2)csc1NC(=O)c1c(-c2ccccc2)noc1C`, the growth in the assay with K-562 leukemia was 18.5%; in the assay with MDA-MB-231 breast it was 59.2%; in the assay with RXF 393 renal, 38.8%; in the assay with SF-268 CNS, 36.5%; with SF-295 CNS it was 43.8%; with SF-539 CNS it was 33.2%. The results for the growth with UACC-257 melanoma and in the assay with HCT-15 colon were 45.5% and 14.5%, respectively.

With `CCc1ccc2c(c1)N(CCO)C1=C(C(=O)OC1)C2c1ccccc1` (stereo not drawn), the growth is 49.1% in the assay on K-562 leukemia; 103% with MDA-MB-231 breast; 94.3% in the assay on RXF 393 renal; 106% with SF-268 CNS; 86% with SF-295 CNS; 103% in the assay with SF-539 CNS. Besides, the growth in the assay on M14 melanoma is 78.9%; in the assay with HCT-15 colon, 71.6%.

Consider `CC1CC(=O)OC(C)C1` (stereo not drawn), for which the growth was 98.7% in the assay with MALME-3M melanoma; 113% in the assay on MDA-MB-231 breast; 104% in the assay on RXF 393 renal; 111% with SF-268 CNS; 94.6% with SF-295 CNS; 98.5% with SF-539 CNS. The growth in the assay with UACC-257 melanoma is 111%; in the assay with M14 melanoma, 100%; in the assay with HCT-15 colon it was 104%.

Turning to `COc1cc(CNc2ccccc2C(=O)N2CCN(C(=O)c3cc(-c4cc(OC)c(OC)c(OC)c4)n4nc(-c5ccccc5)cc4n3)CC2)cc(OC)c1OC`, the growth in the assay with K-562 leukemia was 22.8%; in the assay with MDA-MB-231 breast, 67.8%; in the assay with RXF 393 renal, 35.5%; with SF-268 CNS, 65%; with SF-295 CNS, 0.214% (active); in the assay on SF-539 CNS, 49.4%. For the same compound, the growth in the assay on UACC-257 melanoma was 37.5%; with HCT-15 colon, 42.8%.

In the case of `Cc1ccc(NC(=O)CSc2nc3ccccc3c(=O)n2CCc2ccccc2)c(C(=O)O)c1`, the growth in the assay on MDA-MB-231 breast was 90.6%; in the assay with SF-268 CNS it was 104%; in the assay on SF-295 CNS, 91.8%; in the assay on SF-539 CNS, 104%; in the assay with UACC-257 melanoma, 98.1%; with M14 melanoma it was 97.8%. In the assay with HCT-15 colon, the growth was 107%.

Consider `Nc1ncn([C@@H]2O[C@H](CO)[C@@H](O)[C@H]2O)c(=O)n1`, for which the growth in the assay with MDA-MB-231 breast is -3.92% (active); in the assay with SF-268 CNS, 33.8%; with SF-295 CNS it was 28.4%; in the assay with SF-539 CNS it was 3.27% (active); in the assay with UACC-257 melanoma it was 48%; with M14 melanoma it was 19.7%. For the same compound, the growth with HCT-15 colon was 22.9%.

Consider `CN(C)CCS(=O)(=O)CCN(C)C`, for which the growth was 117% in the assay with MALME-3M melanoma; 88.5% in the assay with MDA-MB-231 breast; 99.2% with RXF 393 renal; 107% in the assay on SF-268 CNS; 110% in the assay on SF-295 CNS; 100% in the assay on SF-539 CNS. Besides, the growth with UACC-257 melanoma is 110%; in the assay with M14 melanoma, 96.7%; with HCT-15 colon it was 103%.

Consider `COc1cc(NC(=O)CSc2nc3ccccc3c(=O)n2CCc2ccccc2)cc(OC)c1OC`, for which the growth in the assay on MDA-MB-231 breast was -17% (active); in the assay with SF-268 CNS, 13.9%; in the assay on SF-295 CNS it was 51.6%; in the assay with SF-539 CNS, -50% (active); in the assay with UACC-257 melanoma, 39.2%; with M14 melanoma, 41.9%. Also, the growth in the assay on HCT-15 colon is 89%.

`C[N+](C)(C)c1ncnc2nc[nH]c12`: the growth in the assay with K-562 leukemia was 73.3%; in the assay with MDA-MB-231 breast it was 111%; in the assay with SF-268 CNS it was 102%; in the assay on SF-295 CNS, 87.8%; in the assay with SF-539 CNS, 97.6%; in the assay on UACC-257 melanoma it was 91.5%. For the same compound, the growth in the assay with M14 melanoma was 93.8%; in the assay with HCT-15 colon, 94.2%.
